This note sets out measurements from PubChem BioAssay (NCI).

About 83,000 compounds went through this panel and 20% of them were active in at least one assay; those are over-represented in the sample as a whole.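 Step 1: grow cells in 96-well plates. Step 2: add test compound at a single concentration. Step 3: incubate 48 h. Step 4: record percent growth.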 Unmarked numbers belong to inactive results. Calls of active or inactive are those of the source. Rule for the calls: active = growth percent below 10; inactive = the rest.

Holding throughout (test): NCI-60 one-dose screen, 48 h (100 = growth as untreated, 0 = no growth, -100 = all killed)
Common to all, as to settings: 10 µM unless noted

Assay [1] concerns HCT-15 colon.
In assay [2] the test system is HT29 colon.
Assay [3] relates to SNB-75 CNS.
Assay [4] has as its system SNB-19 CNS.
Assay [5] concerns U251 CNS.
Assay [6] relates to PC-3 prostate.
Assay [7] deals with SK-MEL-5 melanoma.
Assay [8] has as its system UACC-62 melanoma.
Assay [9] deals with LOX IMVI melanoma.
In assay [10] the test system is SK-MEL-28 melanoma.
The subject of assay [11] is SK-MEL-2 melanoma.
The subject of assay [12] is EKVX NSCLC.
The test system of assay [13] is SN12C renal.
In assay [14] the test system is UO-31 renal.
The subject of assay [15] is TK-10 renal.
Assay [16] relates to ACHN renal.
The test system of assay [17] is CAKI-1 renal.
Assay [18] has as its system A498 renal.
The test system of assay [19] is CCRF-CEM leukemia.
The subject of assay [20] is MOLT-4 leukemia.

Regarding `CN1CCN(Cc2ccc(NC(=O)c3cc(C#Cc4cnc(N)c5ncccc45)n(C)n3)cc2C(F)(F)F)CC1`, the growth in [1] was 58.4%; in [2], 91.4%; in assay [3], 142%; in assay [4], 103%; in assay [5], 38.5%; in assay [6] it was 98.9%. For the same compound, the growth is 93.6% in [7]; 100% in [8]; 91.5% in assay [9]; 100% in [10]; 101% in assay [11]; 105% in assay [12]. In addition, the growth in assay [13] was 76.8%; in assay [14], 64%; in assay [15], 147%; in assay [16], 47.2%; in [17] it was 105%; in [18], 83.2%. Besides, the growth in [19] was 4.79% (active); in assay [20] it was 80.9%.
Regarding `O=C(NCCN1CCOCC1)c1cncnc1Nc1ccc2c(ccn2Cc2ccccn2)c1`, the growth in [1] is 105%; in [2] it was 102%; in assay [3], 82.4%; in assay [4], 95.5%; in assay [5] it was 99.7%; in assay [6], 101%. In addition, the growth is 101% in assay [7]; 94.6% in [8]; 101% in assay [9]; 108% in assay [10]; 110% in [11]; 104% in assay [12]. The growth in [13] is 93.7%; in [14] it was 88.5%; in assay [15] it was 98.7%; in assay [16], 107%; in assay [17] it was 92.4%; in assay [18] it was 101%. For the same compound, the growth in [19] was 121%; in assay [20] it was 104%.
For `O=C(Nc1cccc(Cn2c(=O)[nH]c3ccc(Oc4ncccn4)cc3c2=O)c1)c1cccc(Cl)c1`, the growth in assay [1] is 61.3%; in assay [2], 54.8%; in assay [3], 82.2%; in [4] it was 65.3%; in assay [5] it was 61.9%; in [6], 50.3%. Besides, the growth in assay [7] was 11.4%; in [8] it was 52.1%; in assay [9], 71.4%; in [10] it was 78.8%; in [11], 71.7%; in [12], 46.3%. In addition, the growth in assay [13] is 80.1%; in assay [14], 39.6%; in [15] it was 53.3%; in assay [16], 60%; in [17], 52.4%; in assay [18], 45.3%. Further, the growth in assay [19] is 47.1%; in assay [20], 15.4%.
As for `C=CN(C(=O)N1CCN(c2cc3c(cc2F)c(=O)c(C(=O)O)cn3C2CC2)CC1)c1nc(-c2ccc(C)cc2)cs1`, the growth is 9.38% (active) in [1]; 6.66% (active) in assay [2]; 14.4% in [3]; 18.5% in assay [4]; 11.4% in assay [5]; 14.7% in [6]. The growth is 26.6% in assay [7]; 29.2% in assay [8]; 8.56% (active) in assay [9]; 42.1% in [10]; 35.2% in [11]; 24.2% in assay [12]. For the same compound, the growth was 8.99% (active) in assay [13]; 13.4% in assay [14]; 42.3% in [15]; 27.7% in assay [16]; 20.9% in assay [17]; -4.05% (active) in assay [18]. Also, the figures for the growth in assay [19] and in assay [20] were 4.64% (active) and 13.9%, respectively.
On to `COc1cc(C(=O)c2c(-c3ccccc3)oc3ccccc23)cc(OC)c1O`, for which the growth in assay [1] was 32.1%; in [2] it was 109%; in assay [3] it was -1.53% (active); in assay [4], 32.8%; in assay [5], 25.6%; in assay [6] it was 43.9%. Also, the growth in assay [7] is 16.4%; in assay [8], 35.2%; in [9], 37.2%; in assay [10], 66%; in assay [11], 50.9%; in assay [12], 51.3%. In addition, the growth in assay [13] is 43.9%; in assay [14], 51.9%; in assay [15], 78.4%; in assay [16], 41.7%; in assay [17], 32.7%; in [18], 1.19% (active). Moreover, the growth in assay [19] was 13.9%; in assay [20] it was 28.6%.
With `COC(=O)c1ccc(-n2cc(CCCOS(=O)(=O)c3ccc(F)cc3)nn2)cc1`, the growth was 98.1% in [1]; 101% in assay [2]; 94.5% in assay [3]; 93.9% in assay [4]; 96.7% in [5]; 93.4% in assay [6]. Also, the growth in assay [7] is 103%; in assay [8] it was 92.5%; in [9], 98.4%; in assay [10], 101%; in assay [11], 101%; in [12], 101%. Also, the growth is 100% in [13]; 88.2% in assay [14]; 102% in assay [15]; 101% in [16]; 90.6% in assay [17]; 84.4% in assay [18]. The growth in assay [19] was 96.8%; in assay [20], 95.7%.
In the case of `CS(=O)(=O)Nc1cc(-c2ccc3ncnc(Nc4cccc(Cl)c4)c3c2)cnc1Cl`, the growth was 4.71% (active) in [1]; 2.65% (active) in assay [2]; -10.4% (active) in assay [3]; 18% in [4]; -2.63% (active) in [5]; -2.27% (active) in assay [6]. Also, the growth in [7] was -95.6% (active); in [8], -23.6% (active); in [9], -35.5% (active); in [10], 5.51% (active); in assay [11], -40.6% (active); in [12], -23.9% (active). Further, the growth was 16.2% in assay [13]; -2.12% (active) in [14]; -20.4% (active) in assay [15]; 11.8% in assay [16]; 2.5% (active) in [17]; -58.1% (active) in assay [18]. The growth in assay [19] is 14.7%; in assay [20], -16% (active).
Turning to `COc1ccc(-c2cc(-c3ccc(N(C)C)cc3)nc(NC(=O)c3cccnc3)n2)cc1`, the growth in [1] is 95%; in assay [2], 108%; in assay [3], 99%; in assay [4] it was 93.2%; in assay [5], 98.9%; in [6], 90.3%. Further, the growth in assay [7] is 97.1%; in assay [8] it was 95.1%; in [9], 97.1%; in assay [10], 106%; in [11] it was 111%; in [12] it was 96.6%. Moreover, the growth is 97.5% in [13]; 80.6% in assay [14]; 117% in assay [15]; 95.6% in assay [16]; 92.6% in [17]; 109% in [18]. In addition, the growth is 104% in [19] and 98% in assay [20].
